Screening data deposited in PubChem BioAssay by The Scripps Research Institute Molecular Screening Center.
A selection: hits, their analogues and other compounds. The true share with any hit is near 3.2%.
bovine MsrA act: activators of bovine methionine sulfoxide reductase A; activation, % at 10.6 µM; AID 602163; hit rate 0.3% among 360,000; purified bovine MsrA, absorbance read-out; in the data active = activation above about 7.5%;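 note: 0% = vehicle and 100% = reference activator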
PG9 Ab binder: binds the HIV-1 gp120 antibody PG9; TR-FRET gp120-PG9 antibody binding; inhibition, % at 6.7 µM; hit rate 0.43% among 360,000; AID 624416; in the data active = inhibition above about 8.5%
sPLA2-III inh: Blocks human group III sPLA2 activity; hit rate 0.56% among 370,000; QFRET BODIPY PC-A2 liposome hydrolysis, fluorescence; inhibition, % at 12.2 µM; Q9NZ20;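 active = inhibition above mean plus 3 SD of compounds lying within the high and low control bounds, cut at about 19% in these data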;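 note: 0% = median of test compound wells and 100% = no enzyme DMSO wells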
Target sequence (Q9NZ20 whole entry, looked up): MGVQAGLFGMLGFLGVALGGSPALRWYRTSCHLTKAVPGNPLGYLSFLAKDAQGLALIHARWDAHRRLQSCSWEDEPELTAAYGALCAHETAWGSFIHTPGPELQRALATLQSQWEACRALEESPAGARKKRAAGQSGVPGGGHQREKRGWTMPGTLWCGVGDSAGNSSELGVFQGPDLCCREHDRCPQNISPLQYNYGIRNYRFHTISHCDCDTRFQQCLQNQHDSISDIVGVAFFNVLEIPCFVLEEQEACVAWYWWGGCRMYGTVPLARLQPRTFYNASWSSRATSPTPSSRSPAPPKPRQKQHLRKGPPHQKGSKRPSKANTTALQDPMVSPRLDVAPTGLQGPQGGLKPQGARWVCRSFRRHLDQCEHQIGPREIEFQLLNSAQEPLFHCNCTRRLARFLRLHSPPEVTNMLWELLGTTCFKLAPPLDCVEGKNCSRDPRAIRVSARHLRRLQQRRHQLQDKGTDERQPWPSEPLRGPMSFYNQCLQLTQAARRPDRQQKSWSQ
MsrA inhibitor: inhibitors of bovine MsrA. purified bovine MsrA, absorbance read-out. inhibition, % at 15.5 µM. hit rate 0.75% among 360,000. AID 651718; in the data active = inhibition above about 4.5%;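 note: 0% = vehicle wells with enzyme and 100% = reference inhibitor wells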
rCAG binder: binds r(CAG) RNA repeats; r(CAG) RNA repeat, TO-PRO-1 dye displacement fluorescence; inhibition, % at 3 µM; hit rate 1.3% among 370,000;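 active = inhibition above the plate cutoff, the mean of all test compounds on that plate plus 3 SD, cut at about 35% in these data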;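 note: 0% = DMSO alone and 100% = 100 µM mitoxantrone as full dye displacement; higher means more dye released from RNA so lower well fluorescence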
PG9 bind confirm: confirmation of small molecules binding HIV-1 gp120 antibody PG9. shares compounds with PG9 Ab binder. TR-FRET PG9 antibody binding, biochemical. inhibition, % at 6.7 µM. hit rate 90% among 1,500; in the data active = inhibition above about 9%
PGV04 counter: counter-screen for PG9 binders: binding control antibody PGV04; AID 651604; hit rate 95% among 1,500; inhibition, % at 6.7 µM; shares compounds with PG9 Ab binder; TR-FRET PGV04 antibody-gp120 binding, biochemical; in the data active = inhibition above about 9.5%
PG9 binder DR: small molecules binding HIV-1 gp120 antibody PG9; shares compounds with PG9 Ab binder; 95 tested, under 10 active; IC50, µM; TR-FRET PG9 antibody-gp120 binding inhibition; AID 651848; in the data active = IC50 below about 10 µM
PGV04 binding DR: PGV04 binding, dose response counter-screen; shares compounds with PG9 Ab binder; TR-FRET binding to control antibody PGV04; IC50, µM; hit rate 20% among 95
PG126 binding DR: counter-screen for PG9 binders: binding to control antibody PG126; shares compounds with PG9 Ab binder; TR-FRET binding to antibody PG126, counterscreen; IC50, µM; hit rate 20% among 95
* marks the source's active call; other numbers are inactive results; i = inactive; nt = not tested or not shown. Cut-off read from the data, not from the text of the source, unless noted: active = IC50 below about 9 µM; inactive = the rest.

SMILES | bovine MsrA act | PG9 Ab binder | sPLA2-III inh | MsrA inhibitor | rCAG binder | PG9 bind confirm | PGV04 counter | others
COc1ccc(C(=O)c2ccc(OC)c(Br)c2)cc1Br | -2 | 19* | 3 | 0 | 3 | 12* | 14*
CCN(CC)C(=O)CC[C@H]1CC[C@]2(CCCN(Cc3ccc(OC)cc3)C2)O1 | nt | nt | 0 | nt | -3 | nt | nt
CS(=O)(=O)c1ccc(NC(=O)c2ccc3c(c2)S(=O)(=O)N=C2CCCCCN23)cc1 | -2 | 0 | 5 | 1 | 6 | nt | nt
COc1ccc(C2NC(=O)c3sc4nc(C)c(C(C)=O)c(-c5ccc(Cl)cc5)c4c3N2)cc1 (centres undefined) | 2 | 9.3* | 3 | 0 | 2 | 22* | 40*
Cc1ccc2nc(-c3cc(-c4ccccc4)no3)cn2c1 | -3 | 23* | -4 | 0 | -1 | 29* | 28* | PG9 binder DR=>67;PGV04 binding DR=i;PG126 binding DR=>67
Cn1ccc2c(-c3ccc(C(=O)O)cc3)cc3c(c21)C1CCC3C1 (centres undefined) | -4 | 1 | -38 | 1 | 15 | nt | nt
CCCC[C@@H]1C(=O)N2N=C(c3ccccc3)c3ccccc3[C@H]2N2N=C(c3ccccc3)c3ccccc3[C@@H]12 | nt | nt | 1 | nt | 9 | nt | nt
Cc1ccc2[nH]c(=O)c(CN(Cc3cccnc3)Cc3nnnn3CC3CCCO3)cc2c1 (centres undefined) | -5 | 0 | 4 | 2 | -6 | nt | nt
N#Cc1cc2c(nc1SCC(=O)NCc1ccc3c(c1)OCO3)CCCCC2 | -3 | 14* | 2 | -1 | -1 | 17* | 26*
Cc1c(N2C(=O)C(=O)/C(=C(/O)c3ccc(Br)cc3)C2c2cccnc2)c(=O)n(-c2ccccc2)n1C (centres undefined) | -2 | 22* | -3 | 2 | 0 | 31* | 38*
NS(=O)(=O)c1ccc(CCNC(=O)c2ccc(-c3ccccc3)cc2)cc1 | -3 | 12* | 7 | 2 | 5 | 21* | 14* | PG9 binder DR=>67;PGV04 binding DR=>67;PG126 binding DR=>67
CN(C(=O)c1cccc(NC(=O)Cc2ccc(NC(=O)C3CCN(C(=O)CCc4ccccc4)CC3)cc2)c1)C1CCCC1 | nt | -1 | -41 | -1 | 8 | nt | nt
Cc1cc(NC2C3CC4CC(C3)CC2C4)n2nnnc2n1 (centres undefined) | -7 | 24* | 4 | 0 | -3 | 29* | 39*
COC(=O)c1cc(NC(=O)c2ccc(-c3ccccc3)cc2)ccc1Cl | -1 | 10* | 10 | 0 | 1 | 13* | 22*
COc1ccc(CC(=O)Nc2ccc(C)cc2S(=O)(=O)N2CCOCC2)cc1OC | nt | nt | -3 | nt | 1 | nt | nt
Cc1ccc(NC(=O)CSc2nc3sc(C)cc3c(=O)n2C)cc1 | -6 | 17* | 7 | 3 | 2 | 16* | 26*
O=C(NN=Cc1cccc(OCc2ccccc2)c1)c1cc(-c2ccc(Cl)cc2)n[nH]1 | nt | nt | -11 | nt | 11 | nt | nt
Cc1ccc(-c2cc(C(=O)N(C)Cc3cnn(C)c3C)c3cc(Br)ccc3n2)cc1 | -9 | 21* | 1 | 2 | 1 | 25* | 30*
O=C(NCCN1CCC(Cc2ccccc2)CC1)C1CCCN(S(=O)(=O)c2ccc(Cl)s2)C1 (centres undefined) | nt | nt | -24 | nt | 2 | nt | nt
CN(C)CCCN1C(=O)C(O)=C(C(=O)c2cc3ccccc3o2)C1c1ccccc1 (centres undefined) | -4 | 36* | 4 | 2 | -2 | 37* | 55*
O=C(CC1CCCC1)N1CC[C@H]2[C@H](CCCN2Cc2ccc(F)cc2)C1 | nt | nt | 1 | nt | -3 | nt | nt
O=C(C1=C(O)C(=O)N(Cc2ccco2)C1c1cccnc1)c1cc2ccccc2o1 (centres undefined) | -2 | 15* | -3 | 2 | 4 | 31* | 46*
COc1ccc(C(=O)COC(=O)c2cc(=O)[nH]c3ccccc23)c(OC)c1 | -5 | 46* | 3 | 1 | 7 | 50* | 78*
CCOC(=O)C1=C(C(=O)OCC)C2N(Cc3ccc(C(F)(F)F)cc3)c3ccccc3[C@@]23C[C@@H](C(=O)OC)N(S(=O)(=O)c2ccc(OC)cc2)C3=N1 (some centres undefined) | nt | -2 | 3 | 0 | 9 | nt | nt
CC(C)Cc1nnc(NS(=O)(=O)c2ccccc2)s1 | -2 | -1 | -6 | 0 | 4 | nt | nt
SMILES | bovine MsrA act | PG9 Ab binder | sPLA2-III inh | MsrA inhibitor | rCAG binder | PG9 bind confirm | PGV04 counter | others
CC(=O)C1=CCC(c2ccc(C)o2)N(S(=O)(=O)c2ccc(C)cc2)C1 (centres undefined) | -3 | 1 | -1 | -1 | 2 | nt | nt
O=C(Nc1ccc2ccccc2c1)c1ccc(Cl)cc1 | -2 | 10* | 3 | 1 | 2 | 13* | 18*
Cc1cc2cc(CN3C(=O)c4ccccc4C3=O)ccc2n1C | -5 | 31* | 2 | -1 | 5 | 39* | 63*
CCOC(=O)c1c(NC(=O)CSc2nnc(C)s2)sc2c1CCCCC2 | -2 | -2 | -19 | 1 | 2 | nt | nt
CC(=O)Nc1ccc(S(=O)(=O)Nc2nc3cc4c(cc3nc2Cl)OCCO4)cc1 | -16 | 13* | 4 | 0 | 7 | 26* | 35*
COc1ccc(S(=O)(=O)NC2CCN(C#N)CC2)cc1 | nt | nt | -2 | nt | nt | nt | nt
O=C(NCc1cccnc1)c1ccccc1NS(=O)(=O)c1ccccc1 | -2 | 11* | -1 | 1 | 4 | 9.5* | 19*
C=CCN1[C@H](CC(C)C)COc2cccc(N3CCSCC3)c2S1(=O)=O | nt | nt | 4 | nt | -1 | nt | nt
CCOc1ccc(/C=N/NC(=O)c2cc3c(OC)cccc3[nH]2)cc1 | -4 | 0 | -13 | 0 | 5 | nt | nt
CC(=O)O[C@@H]1CCC[C@@]2(C(=O)Nc3ccccc32)[C@H]1NC(=O)C(C)C | nt | nt | 6 | nt | 3 | nt | nt
CCOC(=O)[C@@]12CCCC3=C1N(CCC3)C(=O)[C@H]2CC(=O)NCc1cccs1 | nt | nt | 0 | nt | 1 | nt | nt
O=C(CCSc1nnc2ccc3ccccc3n12)Nc1ccc(F)cc1 | -7 | 23* | 2 | 0 | 3 | 7 | 21*
COC(=O)[C@]12C[C@H](CC(=O)N3CCSCC3)C(=O)N(CCC3=CCCCC3)C1=C[C@H](C1CCCC1)O[C@@H]2C | nt | nt | 0 | nt | 3 | nt | nt
CSc1ccc(C(=O)NC2CCSc3ccccc32)cc1 (centres undefined) | 0 | 16* | -5 | 0 | 2 | 11* | 10* | PG9 binder DR=>67;PGV04 binding DR=i;PG126 binding DR=i
CC(C)C[C@H]1COc2cccc(F)c2S(=O)(=O)N1C | nt | nt | 0 | nt | 1 | nt | nt
c1ccc(Cn2ccc3ccc(-c4ccc5ccn(Cc6cccc(-c7ccsc7)c6)c5c4)cc32)cc1 | nt | nt | -4 | nt | 14 | nt | nt
CCCCC1=CC2=C(c3ccco3)C(=O)C(C)(OC(=O)c3ccc(OC)cc3)C(=O)C2=CN1C1CC1 (centres undefined) | -2 | 12* | -6 | 0 | -4 | 22* | 29*
COC(=O)C12C=C3CC(C)=C3C(=O)N1Cc1[nH]c3ccccc3c1C2 (centres undefined) | nt | nt | -9 | nt | 5 | nt | nt
CCc1cc2cc(C(=O)Nc3ccc(C)cc3)sc2s1 | -10 | 31* | -4 | 1 | 5 | 29* | 36*
N#Cc1c(NC(=O)C2CC=CCC2C(=O)O)sc2c1CCCCCC2 (centres undefined) | -9 | 11* | -14 | 0 | 30 | 9.0* | 9.4*
COc1ccc2cc(C#N)c(SCC(=O)Nc3nonc3C)nc2c1 | -1 | 25* | 7 | 0 | 5 | 33* | 62*
